Screening results (PubChem)
Shown are actives, neighbours in structure and some others; about 3.8% of the full set was active somewhere.
GCN5L2 inh: qHTS Assay for Inhibitors of GCN5L2; Histone acetyltransferase KAT2A (Homo sapiens), Q92830; GCN5L2 HAT assay, ThioGlo1 CoA-SH fluorescence; Potency, µM (doses to about 58.9 µM), for the others: at the top dose activity change, negative = inhibition, most hits filed as inhibitors; actives 0.21% (n = 390,000)
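Free CoA generated was detected with ThioGlo1 (50uM) fluorescence at Ex340nm/Em540nm, read immediately and after 20 min at room temperature. Enzyme, 20 nM in HEPES pH 7.5 buffer, saw compounds 15 min before adding 75uM H3(1-25) peptide and 70uM acetyl-CoA.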
TrxR1 substrate: qHTS Assay for Substrates of Mammalian Selenoprotein Thioredoxin Reductase 1 (TrxR1): qHTS | purified TrxR1 substrate turnover, NADPH consumption readout | Potency, µM (top dose mostly 114 µM), for the others: at the highest dose activity change, negative = substrate turnover | AID 588456, 2011 | Thioredoxin reductase 1, cytoplasmic (Rattus norvegicus), O89049 | actives 0.01% (n = 390,000); also: nearly all actives have a fitted effect of over 50% in size
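Rat TrxR1, dispensed at 90 nM, was prereduced with 400 uM NADPH (final) for 5 min at ~22 deg C, then incubated with compound 15 min before 400 uM selenite. A first-read NADPH fluorescence drop versus no-compound background flagged substrates.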
GLS inhibitor: qHTS for Inhibitors of Glutaminase (GLS). Potency, µM (doses to about 45.5 µM), inactives show top-dose activity change, negative = inhibition, actives largely listed as inhibitors. GLS enzymatic activity, qHTS titration. AID 624170, 2012. actives 0.21% (n = 410,000)
Target sequence (O94925 whole entry, looked up): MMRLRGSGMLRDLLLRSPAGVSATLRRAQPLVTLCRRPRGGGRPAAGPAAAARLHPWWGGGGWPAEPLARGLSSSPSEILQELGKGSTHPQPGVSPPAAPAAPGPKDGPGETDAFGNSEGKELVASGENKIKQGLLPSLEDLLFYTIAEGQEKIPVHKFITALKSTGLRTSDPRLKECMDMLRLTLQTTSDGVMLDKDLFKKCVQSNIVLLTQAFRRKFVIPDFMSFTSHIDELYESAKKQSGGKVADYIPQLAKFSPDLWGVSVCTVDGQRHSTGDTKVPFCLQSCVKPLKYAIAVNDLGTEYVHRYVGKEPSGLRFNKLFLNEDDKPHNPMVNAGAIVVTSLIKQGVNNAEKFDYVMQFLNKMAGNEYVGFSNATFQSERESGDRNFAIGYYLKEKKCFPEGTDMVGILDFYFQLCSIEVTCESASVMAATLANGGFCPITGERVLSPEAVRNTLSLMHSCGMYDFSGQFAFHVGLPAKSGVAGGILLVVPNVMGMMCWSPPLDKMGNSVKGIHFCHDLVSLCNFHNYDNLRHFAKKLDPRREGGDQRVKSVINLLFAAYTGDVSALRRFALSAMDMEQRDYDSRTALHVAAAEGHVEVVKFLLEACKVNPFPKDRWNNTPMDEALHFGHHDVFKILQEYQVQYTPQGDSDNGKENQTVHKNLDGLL
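Two-point fluorescence kinetic (t0, 30 min RT) for hKGA; glutamate detected via glutamate oxidase–HRP–Amplex Red. Substrate: 1 mM L-glutamine solution; buffer 45 mM KH2PO4, pH 8.2.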
Sfp inh: qHTS Assay for Inhibitors of Bacillus subtilis Sfp phosphopantetheinyl transferase (PPTase) | 4'-phosphopantetheinyl transferase ffp (Bacillus subtilis), Q9F4F7 | Biochemical Sfp PPTase activity, qHTS | Potency, µM, for the others: largest response in the series, negative = inhibition, hits mostly inhibitors | actives 3.5% (n = 310,000);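 also: the enzyme is Sfp with the accession as filed and its product quenches rhodamine fluorescence; 0% = enzyme reaction without inhibitor and -100% = no enzyme wells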
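Fluorescence-quenching assay with 15 nM Sfp, 5 uM rhodamine-CoA and 12.5 uM BHQ-2-labelled ybbR peptide in pH 7.6 Hepes/MgCl2 buffer. Enzyme was pre-incubated with compound for 15 min at room temperature. Rate was taken from the 30-min fluorescence change (525/598 nm).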
VDR inh: Inhibitors of the vitamin D receptor (VDR): qHTS; actives 0.93% (n = 400,000); Vitamin D3 receptor (Homo sapiens), P11473; VDR-SRC2-3 peptide fluorescence polarization, 2 h; Potency, µM, without a hit: max response, negative = inhibition, most hits filed as inhibitors
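Inhibition of the VDR/SRC2-3 peptide interaction is quantified by fluorescence polarization. Compounds (23 nl, pintool) incubate with the reagents for 2 hours at ambient room temperature.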
rTrxR1 inhibitor: qHTS Assay for Inhibitors of Mammalian Selenoprotein Thioredoxin Reductase 1 (TrxR1): qHTS | Thioredoxin reductase 1, cytoplasmic (Rattus norvegicus), O89049 | recombinant rTrxR1, NADPH fluorescence consumption, selenite substrate | Potency, µM (titrated, usually from 114 µM), without a hit: top-dose activity change, negative = inhibition, hits mostly inhibitors | actives 1% (n = 390,000) | AID 588453, 2011; also: nearly all actives have a fitted effect of over 65% in size
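Rat TrxR1 (90 nM in the dispensed reagent) was pre-reduced with 400 uM NADPH for 5 min at room temperature, then incubated with compound for 15 min. After 400 uM selenite was added, NADPH fluorescence (Ex 340/Em 450 nm) was followed for 8 min.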
Numbers without * were called inactive; [ ] = another dose, or the depositor's remark. Calls follow the shape of the dose curve; as a rule, active = well fitted curve in the direction sought with a large enough effect; inconclusive = small, poorly fitted or top-dose-only effect, or another doubt; inactive = no such curve, though single readings can be large; an effect the other way counts as inactive or inconclusive. Unless noted, % is scaled to controls: 0 for no effect and ±100 for the full control effect; potency is read from the fitted curve at half-maximal effect.

How did O=C(CC(c1ccccc1)c1ccccc1)OCn1nnc2ccccc2c1=O do in these assays?
GCN5L2 inh: -6%; TrxR1 substrate: 7%[57.1 µM]; GLS inhibitor: 8%; Sfp inh: 1%; VDR inh: -10%; rTrxR1 inhibitor: -20%[57.1 µM]

Results for CCC(=O)Oc1oc(-c2ccccc2)nc1C=Nc1ccc(C)cc1 ?
GCN5L2 inh: -2%; TrxR1 substrate: 5%[11.4 µM]; GLS inhibitor: 1%; Sfp inh: 5%; VDR inh: -10%; rTrxR1 inhibitor: 7%[11.4 µM]

Results for c1cncc(CNc2ncncc2-c2ccoc2)c1 ?
GCN5L2 inh: -20%; Sfp inh: 79µM*; VDR inh: 50µM*

What do the screens show for `CN(CC(=O)Nc1ccc(F)cc1)C(=O)CN1C(=O)NC2(CCCc3ccccc32)C1=O` (configuration not stated)?
GCN5L2 inh: -4%; TrxR1 substrate: 1%; GLS inhibitor: 4%; Sfp inh: 14%; VDR inh: 1%; rTrxR1 inhibitor: -7%

Results for N#CC1=C(N)NC(=S)C(C(N)=O)C1c1ccc(Cl)cc1Cl (configuration not stated) ?
GCN5L2 inh: -5%; TrxR1 substrate: -17%; GLS inhibitor: inconclusive; Sfp inh: 8.9µM*; VDR inh: 22µM*; rTrxR1 inhibitor: -50%

What do the screens show for `COc1cc2nc(N(CCCN(C)C)C(=O)c3ccc(C(=O)c4ccccc4)cc3)sc2cc1OC`?
GCN5L2 inh: -5%; TrxR1 substrate: 6%[57.1 µM]; GLS inhibitor: 5%; VDR inh: 3%; rTrxR1 inhibitor: 5%

How did CCN(CC)c1ccc(C(=C2C=CC(=[N+](CC)CC)C=C2)c2ccc(N(CC)CC)cc2)cc1 do in these assays?
TrxR1 substrate: 3%; GLS inhibitor: -7%; VDR inh: inconclusive; rTrxR1 inhibitor: inconclusive

How did Cc1ccc(NC(=O)CN2C(=O)S/C(=C\c3ccc(-c4cccc(C(=O)O)c4C)o3)C2=O)cc1C do in these assays?
GCN5L2 inh: 0%; TrxR1 substrate: -2%[57.1 µM]; GLS inhibitor: -11%; Sfp inh: 45µM*; VDR inh: -19%; rTrxR1 inhibitor: -36%

Results for O=C1NN(c2ccc(Cl)cc2)C(=O)/C1=C\c1ccc(-c2cccc(C(=O)O)c2)o1 ?
GCN5L2 inh: -27%; TrxR1 substrate: -1%[57.1 µM]; GLS inhibitor: 0%; Sfp inh: -3%; VDR inh: inconclusive; rTrxR1 inhibitor: -7%[57.1 µM]

How did Cn1c(=O)c2c(nc(OC/C=C/c3ccccc3)n2C)n(C)c1=O do in these assays?
TrxR1 substrate: 8%; GLS inhibitor: 21%; VDR inh: -5%; rTrxR1 inhibitor: 45µM*

What do the screens show for `C=CCNC1=C(Cl)C(=O)N(c2ccccc2Cl)C1=O`?
GCN5L2 inh: -4%; TrxR1 substrate: -6%; GLS inhibitor: -9%; Sfp inh: 10%; VDR inh: 14%; rTrxR1 inhibitor: 25µM*

What do the screens show for `Cc1cc(=O)n2[nH]c(C)c(-c3ccc(Cl)cc3)c2n1`?
GCN5L2 inh: -9%; TrxR1 substrate: 20%; GLS inhibitor: 23%; Sfp inh: 2%; VDR inh: 7%; rTrxR1 inhibitor: 30%

How did Cc1ccc(F)c(S(=O)(=O)NC(=O)C2(C)CCN2C(=O)CC(c2ccccc2)c2ccccc2)c1 (configuration not stated) do in these assays?
GLS inhibitor: 4%

How did CN(CCCC[C@H](CNCc1ccc(-c2ccccc2)cc1)N1C[C@H](c2ccccc2)N(CCc2ccc(Cl)c(Cl)c2)C(=O)C1=O)Cc1ccc(-c2ccccc2)cc1 do in these assays?
GCN5L2 inh: -20%; Sfp inh: 22µM*

How did CCOc1ccc(-c2cc(C(=O)NCCCN3CCOCC3)c3ccccc3n2)cc1 do in these assays?
GCN5L2 inh: -9%; TrxR1 substrate: 30%; GLS inhibitor: -10%; Sfp inh: 2%; VDR inh: -9%; rTrxR1 inhibitor: -12%

How did O=C1ON=C(c2ccc([N+](=O)[O-])cc2)/C1=C/c1ccccc1O do in these assays?
GCN5L2 inh: inconclusive; TrxR1 substrate: 4%; GLS inhibitor: -14%; Sfp inh: 40µM*; VDR inh: 79µM*; rTrxR1 inhibitor: 18µM*

How did CN1CCN2c3ccccc3CC3(C(=O)OC(C)(C)OC3=O)C2C1 (configuration not stated) do in these assays?
TrxR1 substrate: -1%; VDR inh: -20%; rTrxR1 inhibitor: 11%

How did CCc1ccc(NC(=O)C(C)OC(=O)c2cccc(S(=O)(=O)N3CCc4ccccc4C3)c2)cc1 (configuration not stated) do in these assays?
GCN5L2 inh: -27%; TrxR1 substrate: 0%; GLS inhibitor: 1%; Sfp inh: 89µM*; VDR inh: -4%; rTrxR1 inhibitor: 20%

Results for COc1cc(/C=C2\C(=N)N3N=CSC3=NC2=O)ccc1OS(=O)(=O)c1ccccc1 ?
GCN5L2 inh: -5%; TrxR1 substrate: -7%; GLS inhibitor: 0%; Sfp inh: 7%; VDR inh: 79µM*; rTrxR1 inhibitor: -16%

Results for O=C(CN1C(=O)NC2(CCCCC2)C1=O)N1CCN(S(=O)(=O)c2ccc(F)cc2)CC1 ?
GCN5L2 inh: 2%; TrxR1 substrate: -7%; GLS inhibitor: -9%; VDR inh: -21%; rTrxR1 inhibitor: -10%

Results for c1ccc(-c2nn3c(Cn4nnc5ccccc54)nnc3s2)cc1 ?
GCN5L2 inh: -17%; TrxR1 substrate: -3%; GLS inhibitor: 0%; Sfp inh: -100%; VDR inh: -79%; rTrxR1 inhibitor: -14%

What do the screens show for `O=[N+]([O-])c1ccc(N2CCN(Cc3ccccc3)CC2)s1`?
GCN5L2 inh: -14%; TrxR1 substrate: -11%; GLS inhibitor: 12%; Sfp inh: 2%; VDR inh: 10%; rTrxR1 inhibitor: -8%

How did Cc1ccc(NC2CC(=O)N(c3ccc(C)cc3)C2=O)cc1 (configuration not stated) do in these assays?
GCN5L2 inh: -4%; TrxR1 substrate: -3%; GLS inhibitor: -4%; Sfp inh: 2%; VDR inh: 10%; rTrxR1 inhibitor: 25µM*
